Assay outcomes from PubChem.
PPARg SRC2 recr: PPARgamma-driven SRC-2 recruitment agonism; P37231; PPARgamma LBD-SRC-2 recruitment, biochemical; activation, % at 8 µM; 200,000 tested, 0.34% active; in the data active = activation above about 22%;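 also: 0% = vehicle and 100% = reference agonist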
Target sequence (P37231 whole entry, looked up, the tested form may be a part): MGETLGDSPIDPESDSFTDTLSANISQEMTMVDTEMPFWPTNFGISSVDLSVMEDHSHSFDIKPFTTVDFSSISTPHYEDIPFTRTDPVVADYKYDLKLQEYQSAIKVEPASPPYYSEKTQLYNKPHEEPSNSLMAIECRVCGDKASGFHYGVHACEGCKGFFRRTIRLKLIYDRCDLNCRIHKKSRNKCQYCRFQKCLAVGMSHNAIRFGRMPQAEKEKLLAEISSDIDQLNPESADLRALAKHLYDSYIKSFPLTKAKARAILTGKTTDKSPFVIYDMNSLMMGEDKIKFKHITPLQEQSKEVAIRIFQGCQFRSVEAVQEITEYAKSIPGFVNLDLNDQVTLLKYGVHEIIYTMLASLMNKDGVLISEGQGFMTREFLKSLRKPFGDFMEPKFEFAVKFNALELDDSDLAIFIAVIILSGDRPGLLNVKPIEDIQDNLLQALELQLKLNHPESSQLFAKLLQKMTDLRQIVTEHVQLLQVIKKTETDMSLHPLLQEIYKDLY
SRC3 TRFRET art: flags TR-FRET format artefacts in PPARgamma SRC-3 recruitment agonist screen; TR-FRET artefact counter-screen, PPARgamma/SRC-3 format; active compounds read high; TR-FRET ratio at 8 µM; 99,000 tested, 0.39% active; AID 1048
SRC1 TRFRET art: counter-screen for PPARgamma SRC-1 recruitment agonists: TR-FRET artefact; TR-FRET ratio at 8 µM; 99,000 tested, 0.34% active; TR-FRET detection artefact counter-screen, emission ratio; active compounds read high; in the data active = TR-FRET ratio above about 2300
PPARg SRC-1 ag: PPARgamma-driven SRC-1 recruitment agonism. PPARgamma-SRC-1 coactivator recruitment biochemical assay. activation, % at 8 µM. 200,000 tested, 0.41% active; in the data active = activation above about 19%;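 also: 0% = DMSO and 100% = reference agonist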
SRC2 TRFRET art: TR-FRET artefact, counter-screen to PPARgamma/SRC-2 agonist assay; active compounds read high; TR-FRET ratio at 8 µM; 200,000 tested, 0.4% active
PPARg SRC3 recr: promotes SRC-3 coactivator recruitment by human PPARgamma; P37231; biochemical PPARgamma/SRC-3 coactivator recruitment assay; activation, % at 8 µM; 200,000 tested, 0.26% active; AID 731; in the data active = activation above about 23%;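 also: 0% = DMSO and 100% = reference agonist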
Active calls of the source: *. Most compounds without a hit are left out; they make up all but 0.84% or so of the library. Rule as the data show it, unless noted: active = TR-FRET ratio above about 2000; inactive = the rest.

`O=S(=O)(Nc1cccc(C(F)(F)F)c1)c1cnc[nH]1` gave PPARg SRC2 recr 35*, SRC3 TRFRET art 1615, SRC1 TRFRET art 1838, PPARg SRC-1 ag 5, SRC2 TRFRET art 1811 and PPARg SRC3 recr 1.
`Cc1ccc2nc(-c3ccc(NC(=S)NCCC(C)C)cc3)sc2c1` gave PPARg SRC2 recr 41*, PPARg SRC-1 ag 14, SRC2 TRFRET art 1682 and PPARg SRC3 recr 21.
`Cc1cc(C)c(S(=O)(=O)Nc2ccc3[nH]c(=O)[nH]c3c2)c(C)c1` gave PPARg SRC2 recr 5, SRC3 TRFRET art 1529, SRC1 TRFRET art 1785, PPARg SRC-1 ag 22*, SRC2 TRFRET art 1779 and PPARg SRC3 recr 7.
Cc1nn(-c2ccc(Cl)cc2)c2sc(C(=O)c3c(N)n(C)c(=O)n(C)c3=O)cc12 was read as PPARg SRC2 recr -3, PPARg SRC-1 ag 25*, SRC2 TRFRET art 1492 and PPARg SRC3 recr -10.
Cc1ccccc1NC(=S)NCc1ccccc1 was read as PPARg SRC2 recr -9, SRC3 TRFRET art 1287, SRC1 TRFRET art 1604, PPARg SRC-1 ag -3, SRC2 TRFRET art 1467 and PPARg SRC3 recr -2.
Screening C/C(=N/NC(=O)c1ccc(C)nc1)c1ccc2c(c1)CCCC2 returned PPARg SRC2 recr 1, SRC3 TRFRET art 1759, SRC1 TRFRET art 1717, PPARg SRC-1 ag 6, SRC2 TRFRET art 1653 and PPARg SRC3 recr 2.
Screening Cc1cc(C)c(S(=O)(=O)NCc2ccc3c(c2)cc(C)n3C)c(C)c1 returned PPARg SRC2 recr -3, PPARg SRC-1 ag 10, SRC2 TRFRET art 2083* and PPARg SRC3 recr 11.
`N#CC1=C(N)SC(N)=C(C#N)C1c1ccoc1` gave PPARg SRC2 recr 31*, PPARg SRC-1 ag 21*, SRC2 TRFRET art 2095* and PPARg SRC3 recr 28*.
For CC(C)CCNC(=O)CCCn1c(=O)[nH]c2ccc(Br)cc2c1=O the results were PPARg SRC2 recr 8, PPARg SRC-1 ag 1, SRC2 TRFRET art 1635 and PPARg SRC3 recr 10.
Screening COc1ccc(/C(O)=C2\C(=O)C(=O)N(c3cc(C)on3)C2c2cccc(OC)c2OC)cc1C (stereo not drawn) returned PPARg SRC2 recr 19, PPARg SRC-1 ag 16, SRC2 TRFRET art 2062* and PPARg SRC3 recr 15.
`O=C(COc1ccc2ccccc2c1)NNC(=O)Cc1ccccc1` gave PPARg SRC2 recr 20, SRC3 TRFRET art 1802, SRC1 TRFRET art 2551*, PPARg SRC-1 ag 65*, SRC2 TRFRET art 1727 and PPARg SRC3 recr 15.
For COC(=O)CCNc1n[nH]c(=O)[nH]c1=O the results were PPARg SRC2 recr 8, SRC3 TRFRET art 1714, SRC1 TRFRET art 1933, PPARg SRC-1 ag -1, SRC2 TRFRET art 1554 and PPARg SRC3 recr 7.
`COc1nc2ccc(C)cc2cc1-c1noc(-c2ccccc2)n1` gave PPARg SRC2 recr -1, PPARg SRC-1 ag -1, SRC2 TRFRET art 1509 and PPARg SRC3 recr -5.
Screening COc1ccc(NC(=O)/C=C/c2cc(Br)ccc2OC)cc1 returned PPARg SRC2 recr -3, PPARg SRC-1 ag 0, SRC2 TRFRET art 1651 and PPARg SRC3 recr 0.
For Cc1cccc(CN2CCN(CC(=O)NCCCN3CCN(c4ccc(F)cc4)CC3)C2=O)c1 the results were PPARg SRC2 recr 15, PPARg SRC-1 ag 2, SRC2 TRFRET art 1486 and PPARg SRC3 recr 5.
`COc1ccccc1C(=O)NCC(=O)OCC(=O)c1ccc2c(c1)-c1ccccc1C2` gave PPARg SRC2 recr 16, SRC3 TRFRET art 2088*, SRC1 TRFRET art 1947, PPARg SRC-1 ag 4, SRC2 TRFRET art 1874 and PPARg SRC3 recr 8.
Screening O=C(NCCCN1CCCC1=O)c1ccc2c(c1)ncn2C1CCCCC1 returned PPARg SRC2 recr 22*, SRC3 TRFRET art 1645, SRC1 TRFRET art 1914, PPARg SRC-1 ag -2, SRC2 TRFRET art 1531 and PPARg SRC3 recr 0.
Cc1ccc(-c2n[nH]c(=S)n2-c2ccccc2)cc1 was read as PPARg SRC2 recr 5, PPARg SRC-1 ag 10, SRC2 TRFRET art 1648 and PPARg SRC3 recr 18.
Screening Cc1ccc(CNC(=O)CSc2c3c(nc4ccc(Cl)cc24)CCCC3)o1 returned PPARg SRC2 recr 16, PPARg SRC-1 ag 13, SRC2 TRFRET art 1885 and PPARg SRC3 recr 19.
